Bioassay records from PubChem BioAssay.
Rows were chosen to be rich in hits. Some 0.52% of all compounds tested hit in one or more screens of this group.
TRPML1 inh – inhibitors of human TRPML1 channel. Q9GZU1. TRPML1-inducible cells, Ca2+ dye fluorescence, FDSS; stronger effect = lower value; inhibition of EC80 agonist-evoked calcium signal. activity change, negative = inhibition, % (concentration not given with the values). 390,000 tested, 0.02% active; in the data active = activity change below about -50%; inconclusive = between about -30% and that limit;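 also: stimulus is agonist 54-4 at its EC80 concentration; % is scaled to controls: 0 for no effect and ±100 for the full control effect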
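Calcium fluorescence in TRPML1-DL cells induced overnight with Tet: a 110 s read after compound pin addition, then a 110 s antagonist read after challenge with 54-4 at 4 uM final (EC80).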
Vif-APOBEC3F blk – inhibitors of Vif-A3F interaction; HeLa A3F-eYFP + Vif (tagged APOBEC3F with the HIV-1 protein that degrades it), YFP fluorescence increase; Potency, µM (highest dose often 46.1 µM), for the others: top-dose activity, negative = active; 390,000 tested, 0.2% active; also: potency is read from the fitted curve at half-maximal effect; % of control where 0% means no effect; nearly all actives have a fitted effect of over 65% in size
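Fluorescence increase (Ex 488/Em 500-530) after overnight compound treatment at 37 deg C flags inhibition of Vif-driven A3F-eYFP loss in stable HeLa A3F-eYFP/Vif cells seeded overnight beforehand.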
TRPML1 agonist – activates the human TRPML1 channel | Q9GZU1 | TRPML1-expressing cells, Ca2+ dye fluorescence, FDSS | activation, % (no concentration beside the values) | 410,000 tested, 0.12% active | AID 624414; in the data active = activation above about 50%; inconclusive = mostly about 30% to 49%; also: 0% is about no effect
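In this qHTS format, compounds were pin-transferred onto Ca8-dye-loaded TRPML1-DL cells induced with Tet overnight, and intracellular Ca2+ fluorescence was recorded kinetically for 110 s after a 10 s baseline. A subsequent 4uM final 54-4 (EC80) addition followed by a second 110 s read served as the antagonist phase.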
PINK1 expr mod – changes PINK1 expression. PINK1 immunofluorescence, high-content cytometry, 24 h. 410,000 tested, 0.2% active. Potency, µM (top dose mostly 76.6 µM), without a hit: top-dose activation (PINK1 increase), actives largely listed as activators; active = well fitted activation curve with a large enough effect; inconclusive = small, poorly fitted or top-dose-only effect; cell line not stated here; also: potency is read from the fitted curve at half-maximal effect; % of control where 0% means no effect; nearly all actives have a fitted effect of over 65% in size
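PINK1 protein level read as immunofluorescence by microplate cytometer in a fixed, stained stable cell line after 24 h exposure to five compound concentrations, with CCCP as control.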
Vif-APOBEC3G blk – inhibitors of Vif-APOBEC3G interaction; 410,000 tested, 0.076% active; Potency, µM (highest dose often 46.1 µM), without a hit: top-dose activity, negative = active, hits mostly inhibitors; Q9HC16; HeLa A3G-eYFP + Vif (tagged APOBEC3G with the HIV-1 protein that degrades it), YFP fluorescence, overnight; AID 602310; also: potency is read from the fitted curve at half-maximal effect; % is scaled to controls: 0 for no effect and ±100 for the full control effect; nearly all actives have a fitted effect of over 60% in size
Target sequence (Q9HC16 whole entry, looked up): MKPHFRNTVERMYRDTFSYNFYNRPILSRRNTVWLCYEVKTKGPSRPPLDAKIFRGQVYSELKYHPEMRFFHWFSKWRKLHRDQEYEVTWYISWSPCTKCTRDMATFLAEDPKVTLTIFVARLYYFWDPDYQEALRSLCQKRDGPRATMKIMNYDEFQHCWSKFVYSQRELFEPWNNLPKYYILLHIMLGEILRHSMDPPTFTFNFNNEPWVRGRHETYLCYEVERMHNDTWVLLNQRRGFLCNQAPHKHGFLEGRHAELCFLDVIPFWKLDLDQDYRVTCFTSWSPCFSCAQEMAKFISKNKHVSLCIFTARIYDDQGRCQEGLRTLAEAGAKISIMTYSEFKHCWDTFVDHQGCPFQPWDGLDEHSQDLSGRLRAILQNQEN
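Read-out is eYFP fluorescence (Ex 488/Em 500-530) from Vif-expressing HeLa A3G-eYFP cells; more signal means A3G escaped Vif-mediated degradation. Cells plated overnight, compound pinned in, incubated overnight at 37 deg C.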
* hit, by the source's call; ? = inconclusive; · = not tested or not shown; ! = a repeat was not active; [ ] = remark or other dose. Unless noted, calls follow the shape of the dose curve; as a rule, active = well fitted curve in the direction sought with a large enough effect; inconclusive = small, poorly fitted or top-dose-only effect, or another doubt; inactive = no such curve, though single readings can be large; an effect the other way counts as inactive or inconclusive.

SMILES	TRPML1 inh	Vif-APOBEC3F blk	TRPML1 agonist	PINK1 expr mod	Vif-APOBEC3G blk
O=C(Nc1ccccc1)Nc1nnc(CSCc2ccccc2Cl)s1	-14	-15%	2	?	4%
CN(CC(=O)Nc1ccccc1Cl)C1CCCCC1	-13	3%	1	6%	3%
CSc1ccc(/C=C(/NC(=O)c2ccco2)C(=O)N2CCCCC2)cc1	-2	-3%	1	2%	-1%
CCOc1ccc(C(=O)N(Cc2ccc(C(C)C)cc2)Cc2ccco2)cc1	-7	-5%	2	3%	-2%
COc1cc(/C=C2\SC(=Nc3ccccc3)NC2=O)cc(Cl)c1O	-18	?	77*	7%	?
O=C(N/N=C/c1ccc(F)cc1)c1c(O)c2ccccc2[nH]c1=O	-5	0%	0	4.5µM*	1%
O=C(N/N=C/c1ccccc1)c1c(O)c2ccccc2[nH]c1=O	9	-12%	0	8.9µM*	3%
CSCCC(NS(=O)(=O)c1ccc(Cl)cc1)C(=O)OCc1c(Cl)cccc1Cl (centres undefined)	68	3%	3	40µM*	-9%
Oc1ccc(C[C@H]2CNC(=S)N2CC2CCCN2C[C@H](Cc2ccccc2)N2C[C@H](Cc3ccc(O)cc3)N(CC3CCCCC3)C2=S)cc1 (some centres undefined)	-2	·	-1	3%	-16%
CCN1CC=C2C(C#N)=C(N)C(C#N)(C#N)[C@H](c3cccc(OC)c3OC)[C@H]2C1	-6	-10%	6	?	2%
S=C(NCc1ccco1)Nc1ccc(Cl)cn1	-5	25µM*	-1	1%	-1%
CC1=[N+](C)c2c(ccc3cccnc23)C1(C)C	-9	?	3	13µM*	?
O=C(Nc1ccccc1-c1nc2ccccc2[nH]1)c1ccc(N2C(=O)CCC2=O)cc1	-7	11µM*	3	?	?
COc1ccc2cc(-c3cn4c(n3)sc3cc(F)ccc34)c(=O)oc2c1	-17	-8%	1	-1%	1%
O=C1NC[C@@H](CCCCN2C[C@H](Cc3ccc(O)cc3)N(CCC3CCCCC3)C(=O)C2=O)N(CC2CCCCC2)C1=O	·	·	0	1%	·
CCn1c(SCC(=O)c2c[nH]c3ccccc23)nnc1-c1cccs1	7	22µM*	1	13%	11µM*
COc1ccc(N2CC(O)=C(c3nc4ccccc4s3)C2=N)cc1	-3	-10%	0	11µM*	-10%
Cc1csc(NC(=O)CCC(=O)N(CC(=O)NC2CCCC2)Cc2ccccc2)n1	8	11µM*	4	3%	?
CN1CCCCCC1=Nc1ccc([N+](=O)[O-])cc1	25	-1%	0	-1%	1%
N#CC1=C(N)Oc2cc(N)ccc2C1c1ccc(F)cc1F (centres undefined)	-10	22µM*	3	10%	13µM*
CCC(Oc1ccc(F)cc1)C(=O)Nc1cc(-c2ccc(C)cc2)no1 (centres undefined)	-10	-6%	0	-1%	-3%
COc1ccc(-n2nc3c(N4CCCC(C(=O)NCCc5ccccc5C)C4)nnc(C)c3c2C)cc1 (centres undefined)	6	22µM*	3	-1%	?
S=C(NCc1ccco1)Nc1ccccn1	28	?	0	-2%	6%
CCN(C(=O)CSc1ncc2c(n1)-c1cc(Cl)ccc1N(Cc1ccccc1)S2(=O)=O)c1cccc(C)c1	-1	1%	0	-1%	-1%
COc1cccc(CN(C)CCCn2cnc3c(SC)ncnc32)c1	-15	-10%	0	2%	5%
SMILES	TRPML1 inh	Vif-APOBEC3F blk	TRPML1 agonist	PINK1 expr mod	Vif-APOBEC3G blk
Cc1cc(C)n(C(=O)/C(C#N)=N/Nc2cc(Cl)cc(Cl)c2)n1	38	-5%	5	25µM*	1%
COc1cc(/C=C2/SC(=S)N(CCC(=O)Nc3ccccc3)C2=O)cc(OC)c1OC	20	11µM*	6	1%	?
Cc1noc(/C=C/c2ccccc2F)c1S(=O)(=O)N1CCC(C(=O)Nc2ccc(C#N)cc2)CC1	34	2%	1	11%	5%
N#C/C(=C(/O)c1ccc2c(c1)OCO2)c1nc2cc(C(F)(F)F)ccc2s1	-9	11%	-1	14µM*	2%
CCCOc1ccc(CNC(=O)c2oc3ccc4c(c3c2C)C(=O)CC(C)(CC)O4)cc1 (centres undefined)	-13	0%	?	1%	6%
O=S(=O)(Nc1cccc2cccnc12)c1ccc(S(=O)(=O)N2CCCC2)cc1	-3	-19%	66*	·	?
Cc1ccc(C(=O)CCC(=O)OCC(=O)Nc2ccccc2SCC#N)cc1	-8	13µM*	3	1%	-13%
Oc1[nH]c2ccccc2c1N=Nc1ccccc1	16	25µM*	1	1%	?
Cc1ccc(NC(=O)c2sc3nc(-c4ccncc4)ccc3c2N)cc1	-4	?	?	32µM*	?
CN1\C(=C/C=C/C=C/C=[N+](C)C)C(C)(C)c2ccccc21	5	?	86*	?	?
CC(=O)N1CCc2c(sc(NC(=O)CSc3ccc(F)cc3)c2-c2nc3ccccc3s2)C1	-6	-17%	0	3%	-4%
CC1CC(C)CN(CC(=O)c2c[nH]c3ccccc23)C1 (centres undefined)	6	32µM*	1	2%	?
CCn1nc(C)c(C(=O)Nc2cc(Oc3ccc(Cl)cc3)cc([N+](=O)[O-])c2)c1C	3	-1%	2	10µM*	?
Cc1cccc(Nc2nnc(SCC(=O)NC(=O)Nc3ccc4c(c3)OCCO4)s2)c1	7	-28%	0	-2%	-6%
COc1ccc(/C=N/NC(=O)c2[nH]nc3c2CCc2ccccc2-3)cc1OC	9	-4%	1	7%	3.2µM*
Cc1nn(CCCC(=O)Nc2cc(Oc3ccc(F)cc3)cc([N+](=O)[O-])c2)c(C)c1[N+](=O)[O-]	7	0%	0	0%	-2%
COc1cc(/C=C2\SC(=S)N(CCC(=O)Nc3ccccn3)C2=O)cc(OC)c1OC	-5	25µM*	-1	14%	-21%
c1ccc(Nc2nc(NCc3ccco3)c3ccccc3n2)cc1	-15	12%	1	-2%	-11%
COc1ccc(N(C(=O)CNC(=O)c2ccco2)C(C(=O)NCC2CCCO2)c2ccccc2)cc1 (centres undefined)	2	11%	-1	3%	-6%
CCN(c1ccccc1C)S(=O)(=O)c1nnc(NC(=O)c2ccc(OC)c(OC)c2)s1	-29	3%	2	0%	-9%
Oc1ccc2nnc3c(Br)cnn3c2c1	0	-19%	87*	-1%	-1%
CN1CCc2c(sc(NC(=O)CSc3ccc(F)cc3)c2-c2nc3ccccc3s2)C1	-13	?	66*	?	?
O=C(NC1CCCCC1)C1CCN(S(=O)(=O)c2cccc3nsnc23)CC1	-11	-8%	0	10µM*	3%
Cc1c(NC(=O)NC(=O)c2ccc(F)cc2)c(=O)n(-c2ccccc2)n1C	-1	-15%	-2	0%	0%
Cc1ccc([C@@H]2CC(=O)[C@@H]3CN(S(=O)(=O)c4ccccc4C)[C@H](c4ccc(Cl)cc4)C[C@@H]3N2S(=O)(=O)c2ccc(C)cc2)cc1	33	-6%	0	0%	2%
